# Compound activity deposited in PubChem by several laboratories.
# Shown are actives, neighbours in structure and some others; about 5.1% of the full set was active somewhere.
# GRIN3A LBD mod: NR3A (human) ligand-binding domain modulation; NR3A LBD differential scanning fluorimetry, Tm shift; 0% = protein alone, 100% = glycine-bound protein; Tm shift relative to glycine control, % at 25 µM; 340,000 tested, 2.5% active; AID 1259313;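 active = melting temperature shift of at least 10% of the positive control shift, at one fixed dose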
# CRFR2-BP ag: agonists of human CRF-binding protein/CRF-R2 receptor complex; HEK293 CRF-R2/CRF-BP, calcium dye fluorescence (FLIPR); percent of saturating CRF peptide response; activation, % at 13.2 µM; 350,000 tested, 0.46% active;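 active = activation of at least 50%, plus an integration ratio under a set limit after plate pattern correction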;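 also: plate controls were neutral control wells without compound for no effect and CRF at EC100 for full effect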
# CRFR2-BP antag: CRF-BP/CRF-R2 complex antagonism; AID 588475; inhibition, % at 11.8 µM; 350,000 tested, 0.59% active; HEK293 CRF-R2/CRF-BP, CRF-induced calcium fluorescence;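 active = inhibition of the ligand-induced calcium signal above about 50% at the single tested concentration, limit read from the data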
# TMEM16A inh: mouse TMEM16A channel inhibition, primary screen; 310,000 tested, 1.2% active; AID 588511; HEK293 TMEM16A/YFP iodide influx fluorescence, ionomycin; normalized B-score (activity score, 25-100; higher = stronger inhibition) at 10 µM; Q8BHY3;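 active = ratio plate-corrected score three or more library SD toward inhibition, starting fluorescence score within five deviations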;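 also: score derived from kinetic fluorescence span divided by baseline fluorescence per well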
# Target sequence (Q8BHY3 whole entry, looked up): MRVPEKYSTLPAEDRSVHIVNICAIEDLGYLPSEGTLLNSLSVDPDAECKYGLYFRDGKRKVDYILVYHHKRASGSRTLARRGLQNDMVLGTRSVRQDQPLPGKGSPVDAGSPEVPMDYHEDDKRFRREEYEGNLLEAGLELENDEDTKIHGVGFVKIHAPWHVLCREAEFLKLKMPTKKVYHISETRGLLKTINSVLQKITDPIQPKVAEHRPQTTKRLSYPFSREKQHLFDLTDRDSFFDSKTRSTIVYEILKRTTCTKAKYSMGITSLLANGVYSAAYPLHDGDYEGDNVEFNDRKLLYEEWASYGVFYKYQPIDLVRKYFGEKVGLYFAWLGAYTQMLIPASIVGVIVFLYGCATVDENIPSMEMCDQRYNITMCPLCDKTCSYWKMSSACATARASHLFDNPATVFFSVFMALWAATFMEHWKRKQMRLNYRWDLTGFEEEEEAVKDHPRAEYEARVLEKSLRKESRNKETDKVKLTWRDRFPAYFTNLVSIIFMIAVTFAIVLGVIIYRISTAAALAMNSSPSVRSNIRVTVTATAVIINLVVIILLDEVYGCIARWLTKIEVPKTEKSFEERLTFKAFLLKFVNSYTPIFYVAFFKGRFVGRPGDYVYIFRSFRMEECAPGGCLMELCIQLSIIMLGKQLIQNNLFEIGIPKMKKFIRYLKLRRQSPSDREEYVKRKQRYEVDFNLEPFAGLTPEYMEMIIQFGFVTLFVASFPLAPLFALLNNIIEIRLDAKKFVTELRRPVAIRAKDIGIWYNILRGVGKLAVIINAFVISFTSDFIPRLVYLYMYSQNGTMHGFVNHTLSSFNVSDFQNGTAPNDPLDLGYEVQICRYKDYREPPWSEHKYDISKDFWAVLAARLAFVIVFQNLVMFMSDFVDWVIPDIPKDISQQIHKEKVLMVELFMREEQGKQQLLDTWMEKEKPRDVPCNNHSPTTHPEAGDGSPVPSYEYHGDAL
# MPTP inh: permeability transition pore inhibition | isolated mouse mitochondria, Ca2+ swelling absorbance, 30 min | inhibition, % at 10 µM | 360,000 tested, 1.4% active;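 active = inhibition of 50% or more, scaled per plate between neutral and stimulator controls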;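 also: 0% = DMSO wells given calcium and 100% = 1 mM EGTA wells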
# TMEM16A act: mouse TMEM16A channel activation, primary screen; HEK293 TMEM16A/YFP-H148Q/I152L, iodide quench fluorescence; stronger effect = lower value; Q8BHY3; 340,000 tested, 0.3% active; B-score at 10 µM;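 active = fluorescence-ratio B-score plate-corrected deviation score at least 3 library SD below zero, with starting fluorescence score within 5 deviations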;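 also: channel opened by trigger with iodide after compound preincubation; score built on the fluorescence ratio of max minus min over baseline; more negative score means more quench and so TMEM16A activation or potentiation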
# * marks the source's active call; other numbers are inactive results; i = inactive; nt = no result shown.
SMILES,GRIN3A LBD mod,CRFR2-BP ag,CRFR2-BP antag,TMEM16A inh,MPTP inh,TMEM16A act
COc1ccc(OC)c(C2=C/C(=C/c3ccccn3)C(=O)O2)c1,-1.4,76.5*,-58.8,i,-0.6,i
O=C1C2C3C=CC(C3)C2C(=O)N1c1ccc(Cc2ccncc2)cc1 (stereo unspecified),0.4,1.0,5.1,i,0.7,i
CC(C)(C)NC(=O)NCC1CCCC1NC(=O)NC(C)(C)C (stereo unspecified),-410.9,-2.7,-5.1,i,0.0,i
COc1ccc(NC(=O)N(O)C2(C#N)CCCCC2)cc1,4.0,0.4,0.3,nt,-1.0,i
O=C(COC(=O)c1ccc(O)cc1)NCC1COc2ccccc2O1 (stereo unspecified),1.1,-0.3,11.1,nt,-0.8,i
CC(C)(C)OC(=O)N1CCC[C@H]1C(=O)N/N=C/c1cccc2cccnc12,13.9*,-1.5,-4.7,i,0.7,i
CCOC(=O)[C@]12CCC=C1N(Cc1ccccc1)C(=O)[C@H](CC(=O)N1CCN(C(=O)c3ccco3)CC1)C2,nt,nt,nt,nt,0.6,nt
CC(C)C[C@H](NC(=O)N1CCn2c1nc1ccccc12)C(=O)NCc1ccc2c(c1)OCO2,-3.0,2.1,-15.4,i,-1.2,i
COc1ccc(OC)c(C(=O)c2ccc(C(=O)c3cc(OC)ccc3OC)cc2)c1,19.8*,-1.2,24.5,i,1.0,i
Cc1ccc(NC(=O)CN(C)CC(=O)Nc2cccc(F)c2)cc1S(=O)(=O)N1CCCCCC1,2.7,0.8,1.2,25*,20.0,i
COc1ccc(NC(=O)Cn2nc(C(=O)O)c3ccccc3c2=O)cc1OC,0.1,-0.4,2.0,i,-0.3,i
COc1ccc(OC)c(Nc2nc(N(C)c3ccccc3)nc(N)c2[N+](=O)[O-])c1,12.1*,-0.8,-7.3,i,0.9,i
CN(C)/C=N/NC(=O)C1Cc2c(ccc3ccccc23)O1 (stereo unspecified),-410.9,1.6,12.2,i,-0.4,i
Cc1ccc(-n2c(=O)c3sccc3n(Cc3cc(=O)n4cc(Cl)ccc4n3)c2=O)cc1F,14.8*,0.9,22.2,i,-2.3,i
CCC1CCc2c(sc(NC(=O)C3c4ccccc4Oc4ccccc43)c2C(N)=O)C1 (stereo unspecified),16.8*,0.4,-26.9,i,18.2,i
Cc1ccc(-c2noc(C3CCCN(C(=O)c4ccccc4Br)C3)n2)cc1 (stereo unspecified),0.4,0.7,0.2,100*,7.8,i
CCOC(=O)C1CN(S(=O)(=O)c2ccccc2)C1,0.3,-3.2,17.8,i,-0.1,i
O=C(CC1SC(=Nc2ccccc2)N(Cc2ccccn2)C1=O)Nc1ccc(Br)cc1 (stereo unspecified),12.0*,2.5,-47.0,i,3.6,i
C/C=C/c1cccc(-c2nc(C(=O)N3CCCCC3)cc3c2[C@H](CCO)N(C(=O)NC(C)C)C3)c1,nt,nt,nt,nt,0.9,nt
O=C(CNc1ccccc1)N/N=C/c1c(O)ccc2ccccc12,20.2*,0.6,-16.2,i,5.8,i
COc1ccc(CCN2CC(C(=O)NCc3ccon3)CCC2=O)cc1 (stereo unspecified),nt,-1.4,19.5,nt,1.4,nt
O=C(O)C(Cc1c[nH]c2ccccc12)NS(=O)(=O)c1ccc(F)cc1 (stereo unspecified),nt,-0.3,3.9,nt,1.5,nt
COc1ccccc1NS(=O)(=O)c1ccc2[nH]c(=S)oc2c1,-3.1,-0.6,10.8,nt,0.5,i
COc1ccc(-c2csc(Nc3ccc(C)cn3)n2)cc1,16.0*,-1.5,-2.3,i,10.4,i
Cc1cc(C)c(-n2c(SCC(=O)N3CCOCC3)n[nH]c2=O)c(C)c1,-0.3,4.1,-2.2,i,0.3,i
SMILES,GRIN3A LBD mod,CRFR2-BP ag,CRFR2-BP antag,TMEM16A inh,MPTP inh,TMEM16A act
COc1ccc(OC)c(-c2csc(NC(=O)COC(=O)C3CCC3)n2)c1,-2.4,-0.2,-3.2,nt,-0.9,i
Cc1ccc(NC(=O)CSc2ncnc3ccccc23)cc1S(=O)(=O)N1CCOCC1,0.9,-3.6,0.3,25*,24.0,i
CCN(CC)S(=O)(=O)c1ccc2[nH]c(=O)cc(C(=O)NCC3CCCO3)c2c1 (stereo unspecified),16.8*,-0.9,12.4,i,0.2,i
C=CCN(c1ccccc1OC)S(=O)(=O)c1cccc(C(=O)NCc2cccs2)c1,-0.1,1.7,6.1,nt,-0.1,i
C=CCSc1nc(Oc2ccccc2)c2sccc2n1,15.0*,-0.3,22.2,i,2.3,i
CN(C)c1ccc(C(O)P(=O)(OCc2ccccc2)c2ccc(N(C)C)cc2)cc1 (stereo unspecified),-1.5,0.3,-0.5,i,1.1,i
O=C(COC(=O)CCC(=O)c1ccc(F)cc1)NC1CCCCC1,-1.3,0.4,3.7,nt,0.5,i
CN(C)c1ccc(/C=N/NC(=O)CCc2c[nH]c3ccccc23)cc1,16.0*,-0.3,-9.2,i,2.8,i
Cc1ccc2nc(-c3cccc(Br)c3)c(Cc3cccc(Cl)c3)n2c1,nt,nt,nt,nt,-0.7,nt
CC(Nc1ccc(Br)cc1)C(=O)Nc1cccc(S(=O)(=O)N2CCOCC2)c1 (stereo unspecified),-5.0,1.6,89.8*,nt,-0.3,i
O=C(/C=C/c1c(F)cccc1Cl)N1CCc2ccccc2C1,-1.5,-1.9,-5.1,i,-0.5,i
Cc1cccc(NC(=O)c2ccc(-c3ccccc3[N+](=O)[O-])o2)c1,27.2*,0.6,1.9,i,0.3,i
COc1cccc(NC(=O)[C@H](C)NC(=O)N2CCn3c2nc2ccccc23)c1,1.5,0.6,-0.9,i,-1.4,i
Cc1cc(N/N=C\c2ccccc2)nc(-c2ccccc2O)n1,31.2*,8.4,-71.7,i,8.1,i
COc1ccc(N2CCOCC2)c(NC(=O)c2ccc(Br)o2)c1,12.6*,-1.8,4.2,i,-0.8,i
COc1cccc(NC(=O)C2CCCN(S(=O)(=O)c3ccc(-n4cnnn4)cc3)C2)c1 (stereo unspecified),-0.9,0.3,86.3*,i,-0.2,i
O=[N+]([O-])c1ccc(-c2cn3nc(-c4ccccc4)c(-c4ccccc4)nc3n2)cc1,-2.1,66.0*,-48.4,i,1.2,i
CC[n+]1c(/C=C/C=C/N(C(C)=O)c2ccccc2)sc2ccccc21,1.7,157.5*,-120.0,i,9.3,i
COc1cc(C(=O)NNC(=O)C2CC2)cc(OC)c1OC,14.5*,1.8,-10.9,i,-1.4,i
CC(C)c1ccc(NC(=O)c2ccc(NS(C)(=O)=O)cc2)cc1,19.8*,0.9,-16.8,i,-0.5,i
N#Cc1c(N2CCN(c3ccc([N+](=O)[O-])cc3)CC2)[n+](=O)c2ccc(Cl)cc2n1[O-],-3.0,14.2,-14.3,nt,-2.9,i
CC(=O)C1=C(C)OC(N)=C(C#N)C1c1ccncc1 (stereo unspecified),11.0*,-0.5,8.7,i,-0.4,i
